# Experimental data: ChEMBL document CHEMBL4513216, “Probing the Open Global Health Chemical Diversity Library for Multistage-Active Starting Points for Next-Generation Antimalarials” (ACS Infect Dis, 2020)
# Hit rate of the full screen: of about 69,000 compounds, about 8,600 (12%) showed an effect of 50% or more. This is one part of a sample in which strong results are shown more often than they occur.
# Test system: Plasmodium berghei
# Test: Screen against P. berghei liver stage (PbLuc), transformed with Luciferase, at 10uM
# Type: functional, HepG2
# Settings: tested at 10 uM
row,SMILES,INHIBITION
1,CN1C[C@@H]2CC[C@H]1CN(C(=O)COCc1nc3ccc(F)cc3[nH]1)C2,35.1%
2,Cc1cc(N2CCc3c(ncn3C)C2)nc(N)n1,-14.9%
3,Cc1cc(C)cc(C(C)NC(=O)c2ccc(CS(C)(=O)=O)o2)c1 (stereo not given),54.3%
4,CCCNC(=O)Nc1ccc2c(c1)N(S(=O)(=O)CC)CC2,36.3%
5,CCCc1n[nH]c(C2CN(Cc3nnc(C4CC4)o3)CCO2)n1 (stereo not given),52%
6,Cc1nc(CN2CCCC(NCc3csc(C(C)(C)C)n3)C2)no1 (stereo not given),22.3%
7,CNC(=O)c1ccc(C2CN(C(=O)COC)CCO2)nc1 (stereo not given),-26.8%
8,CC(=O)NCC(=O)N1Cc2cc(-c3cc[nH]n3)ccc2C1c1cnco1 (stereo not given),71.8%
9,COCc1cccc(CNCc2c(C)nn(C)c2N(C)C)c1,44.3%
10,O=C(C[C@@H]1COC[C@H]2CN(Cc3cccnc3)C[C@@H]12)NCC1CC1,54.4%
11,CCO[C@@H]1CC[C@H]2[C@H]1OCCN2CCOCc1ccccc1,41.2%
12,O=C(C1CCOCC1)N1CCO[C@H]2[C@H](OCC3CC3)CC[C@@H]21,-37.4%
13,Clc1snnc1CN1CCCC1Cn1cccn1 (stereo not given),-36.1%
14,O=C(C[C@@H]1COC[C@H]2CN(C3CCOCC3)C[C@@H]12)Nc1cnccn1,42.5%
15,CN(C)C(=O)N1CCC2(CC1)C(=O)N(CC1CCOC1)c1ccccc12 (stereo not given),7.5%
16,CC(=O)N1CC(c2n[nH]c3ncccc23)C1,27.6%
17,CCS(=O)(=O)N1CCC2(CC1)CN(CC1CCOC1)c1ccccc12 (stereo not given),73.8%
18,O=C1CO[C@H]2CN(C3CCOCC3)C[C@H]2N1Cc1ccc(F)cc1,4.82%
19,CC(C)CSCCCNC(=O)C1CCOCC1,6.54%
20,Cc1cc(C(=O)N2CCC[C@]3(C[C@H](OCC4CC4)CO3)C2)no1,17.1%
21,CC(C)c1cc(NCC(O)CO)n2nccc2n1 (stereo not given),36.8%
22,Cc1nc(Nc2nccs2)cc(C2CN(C(C)C)C2)n1,-17.9%
23,c1cc(CNCC2CNc3ccnn3C2)cc(Cn2cccn2)c1 (stereo not given),50.5%
24,Cn1ncc2c(NCC(=O)N3CCNCC3)nc(C(C)(C)C)nc21,16.8%
25,COCCN1CC[C@@H]2CN(Cc3nccn3C)C[C@@H]2C1,28.7%

row,SMILES,INHIBITION
1,OCCc1ncnn1Cc1cccc(Cl)c1,0.426%
2,CCCn1cc(CN2CCOCC2c2[nH]ncc2C)cn1 (stereo not given),6.2%
3,COc1ccc(OC)c(CNc2c(O)c(=O)c2=O)c1,47.4%
4,Cc1ccc(C(=O)NCCCN(C(C)C)S(C)(=O)=O)c(=O)[nH]1,-8.97%
5,N#Cc1cccc(OCC(=O)N(Cc2ccncc2)C2CC2)c1,59.1%
6,O=C(Cn1cccn1)N(CCO)CCSc1ccc(Cl)cc1,24.7%
7,NC(=O)c1c(NC(=O)C2CCCO2)sc2c1CCc1ccccc1-2 (stereo not given),-57.9%
8,CNC(=O)[C@H]1C[C@@H]2CN(S(=O)(=O)c3cccc(F)c3)C[C@@H]2N1C,-23.8%
9,CCCc1cc(N2CCC(NC3CCC(O)CC3)CC2)nc(C)n1 (stereo not given),2.15%
10,COCCN1CC[C@H](OC)[C@@H]1Cc1ccccc1,10%
11,Cc1nc(CN(C)C2CCN(CCC(=O)N3CCOCC3)C2)no1 (stereo not given),51.1%
12,CC(=O)Nc1cccc(C(=O)N2CCc3c(nc(N(C)C)[nH]c3=O)C2)c1,41.5%
13,CSc1ccc(CN(CCO)C(=O)CCc2cccc(F)c2)cc1,-1.04%
14,Cc1ncsc1CN(C)Cc1cc2c(cc1OC(F)F)OCO2,34.9%
15,COc1cccc(C(=O)NC(C)CCN2CCOCC2)c1F (stereo not given),34.1%
16,Cc1cc(CC(=O)N2CCc3cc(Br)sc3C2)n[nH]1,-37.6%
17,COc1ccc(CN2CCC(C(N)=O)CC2)cc1SC(F)(F)F,52.2%
18,COC(=O)CC1CCCCN1CC(=O)Nc1ccc(F)cc1Cl (stereo not given),62.4%
19,CN(C1CCN(C(=O)NCCc2ccc(F)cc2F)CC1)S(C)(=O)=O,39.7%
20,Cc1nccc(N[C@H]2CN(CCS(C)(=O)=O)C[C@@H]2C2CC2)n1,39.3%
21,CC(C)c1noc(-c2ccc(-n3cnc(C(=O)O)c3)nc2)n1,2.49%
22,Cc1noc(C)c1CN1CCO[C@H]2CN(Cc3cccc(F)c3)C[C@H]21,62.9%
23,COc1cccc(-c2n[nH]c3c2CN(C(=O)c2cccc(=O)[nH]2)CC3)c1,53.8%
24,CN(C)CC(=O)N1Cc2cc(N(C)C)ccc2C1c1cnco1 (stereo not given),33.4%
25,CN(C)c1ccc2c(c1)CN(C(=O)c1ccnnc1)C2c1cnco1 (stereo not given),-0.554%

row,SMILES,INHIBITION
1,O=C(CSC1CCc2ccccc2NC1=O)NCc1cccs1 (stereo not given),3.13%
2,O=C(NCC1CC1)C12CC(CN1Cc1nccs1)C2,82.2%
3,CC(=O)N1CCCC2(C1)CN(C(=O)c1ccncc1)CCO2 (stereo not given),27.6%
4,Cn1ncc2c1C(COCC1CC1)CN(Cc1ccc(F)cc1)C2 (stereo not given),-5.69%
5,Cc1ccc(C(CNC(=O)c2cc(=O)c3ccccc3[nH]2)N(C)C)cc1 (stereo not given),-5.22%
6,COc1cccc(CC(=O)N2CCc3ncnc(NC(C)C)c3CC2)c1,-4.55%
7,CCC(C)Oc1cc(C(=O)Nc2nnc(C(C)C)[nH]2)ccn1 (stereo not given),42.6%
8,CCOc1ncccc1CNS(=O)(=O)N1CCOCC1,-8.28%
9,COCC(=O)NC(CC(C)C)c1nc2cccnc2n1C (stereo not given),-0.232%
10,CC(CO)NC(=O)c1ccc(NCc2ccccc2)cc1 (stereo not given),19.8%
11,O=C(c1ccc(F)cc1)N(CCCO)S(=O)(=O)c1cccs1,67.4%
12,Cc1ccc(C(=O)N2C[C@H](NS(C)(=O)=O)[C@@H](C(C)C)C2)cc1F,14.3%
13,COc1ccccc1C(=O)N1CCNCC1C(N)=O (stereo not given),9.2%
14,CSCCNC(=O)c1ccc(OC2CCN(CC(C)(C)C)CC2)c(Cl)c1,52.4%
15,O=C(O)Cn1nc(-c2ccccc2F)ccc1=O,26.4%
16,CN1CCN(c2ccc(NC(=O)c3ccccn3)c(C(F)(F)F)c2)CC1,-78.3%
17,Cn1cc(CN2CCCC23CCN(C(=O)c2ccccc2)CC3)cn1,-9.18%
18,O=C(Cn1c(=O)n(Cc2ccco2)c2ncccc21)Nc1ccccn1,45.5%
19,CCOC1COC2(CCN(Cc3cccc(C)n3)CC2)C1 (stereo not given),25.6%
20,COc1cccc(CN2CCC3(CCN(c4ncc(C)cn4)C3)C2=O)c1 (stereo not given),37.9%
21,CCc1ncc(C(=O)NCCNc2ccncc2)s1,23.4%
22,CCc1nc(CN2CCCN(C(=O)c3ccco3)CC2)cs1,53.9%
23,CC(=O)N1CCCN(C(=O)NCC2(c3cccs3)CCCC2)CC1,23.9%
24,Cc1c(C)n(Cc2ccncc2)c2nc3c(c(N)c12)CCCC3,44.1%
25,CC[C@H](C)[C@H](N)C(=O)N1CC(=O)c2sc(Nc3ccc(F)cc3)nc2C1,14.5%

row,SMILES,INHIBITION
1,O=C(CN1CCC(c2ccnn2CCO)CC1)NCC1CCCCC1,-17.6%
2,CS(=O)(=O)NC1CCCN(C(=O)Nc2cccnc2N2CCCC2)C1 (stereo not given),21.1%
3,CSc1ncc(CNC(C)c2cnn(-c3ccc(F)cc3F)c2C)cn1 (stereo not given),50.3%
4,CS(=O)(=O)N1C[C@H]2N(c3ncccn3)CCC[C@@]2(C(=O)NCC2CC2)C1,35.8%
5,CCn1cc(S(=O)(=O)N2CCN(C(=O)c3cc(Br)cs3)CC2)c(C)n1,38.3%
6,CC(C)c1cc(NC(=O)Cn2ccc(=O)c3ccccc32)[nH]n1,6.72%
7,O=C(Cc1cccc(F)c1)N1CCN2C[C@H](Oc3cncnc3)C[C@H]2C1,39.4%
8,Cc1ncsc1CN1Cc2cnn(C)c2C(COCC2CC2)C1 (stereo not given),-0.813%
9,c1ccc(Cc2noc(CN3CCCC3Cn3cccn3)n2)cc1 (stereo not given),1.78%
10,Cc1ccc(NC2CCN(C(=O)CCc3ccccc3)CC2)nn1,-26.6%
11,CC(Cn1cccn1)NC(=O)N1CCCN(Cc2cccs2)CC1 (stereo not given),14.4%
12,COc1cc(C(C)NCc2scnc2C)ccc1SC(F)F (stereo not given),75.6%
13,COc1cc(C)c(CN2CCc3nc4ccsc4c(=O)n3CC2)cc1C,89.3%
14,CC(=O)c1cnc(NCCN2CCCC2)nc1C,33.1%
15,Cc1cc(C)cc(-c2ccc(CC3(C(=O)O)CCOCC3)cc2)c1,61.4%
16,O=C(CN1C(=O)CCC1=O)N1CCOC2(CCOCC2)C1,32.4%
17,COc1cccc(CNCC2CCN(CC(C)O)CC2)c1OC (stereo not given),7.85%
18,O=C(NCc1nn(-c2ccccc2)c2c1CCC2)C1CC1,59.55%
19,CN1CCC(N2CCC(C(=O)N(C)C)CC2)CC1,28.5%
20,COc1ccc2nnc(CCCC(=O)NCCc3ccncc3)n2n1,32.2%
21,O=C(CC1CCN(c2cccnn2)CC1)Nc1cccnc1,21.1%
22,O=C(c1ccc2c(c1)[nH]c(=O)n2C1CCCC1)N1CCC1,21.1%
23,Cc1ccc(OCCC(=O)NC2CCc3nc(C)cn3C2)cc1 (stereo not given),5.53%
24,NCc1cnn(-c2ccccc2C(=O)NCCc2ccncc2)c1,8.72%
25,Cc1noc([C@@H]2C[C@H]3OCC[C@H]3N(CC3CCCC3)C2)n1,29.9%
